# Values joined by “and” are separate entries in the source; they are usually repeats but may differ in a detail not shown here. Identical values can stand only once. Records with an inconclusive call do not appear. More than one record can exist for a structure, and the calls need not agree. Active and inactive are the calls of the source. How the source made its calls, unless noted: active means hit-call score of the fitted dose curve at least 0.9, where 1 is the maximum; inconclusive means response in the unintended direction; inactive means score below 0.9.
# Key:
# [1] = ACEA_AR_agonist_AUC_viability: ACEA Biosciences xCELLigence Real-Time Cell Analysis on Androgen Receptor Agonism for Viability (AID 2283775);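 on AC50: viability read 80 hours after compound addition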
# Outline: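 Viability endpoint from xCELLigence impedance in 22Rv1 prostate cells at 80 h. Eight-point series, 100 uM maximum final.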
# [2] = ACEA_AR_antagonist_AUC_viability: ACEA Biosciences xCELLigence Real-Time Cell Analysis on Androgen Receptor Antagonism for Viability (AID 2283776);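 further: 22Rv1 human prostate cancer cells growing on impedance electrode plates; area under impedance growth curve at 80 h after dosing as viability; hits lower the growth signal relative to DMSO meaning cytotoxicity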
# Outline: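 Impedance read-out (RT-CES): area under growth curve at 80 h post-dose, loss of signal scored vs DMSO baseline. 22Rv1 cells; 8-pt 1:4 series, top 100 uM final, ≤0.5% DMSO; biological duplicate.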
# [3] = ACEA_ER_AUC_viability: ACEA Biosciences xCELLigence Real-Time Cell Analysis on Estrogen Receptor Agonism for Viability (AID 2283782);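 further: hit means loss of impedance signal meaning reduced cell growth or viability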
# Outline: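 Viability endpoint: reduced impedance area under the curve relative to DMSO, recorded by real-time electrode sensing over ~80 h of continuous exposure. Duplicate plates of T47D in hormone-depleted medium; eight concentrations, 1:4 dilutions, 100 uM maximum.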
# [4] = Tanguay_ZF_120hpf_TR_legacy: (Legacy) Oregon State University Tanguay Lab 120 Hour Post-fertilization zebrafish Assay for Touch Response (AID 2283667)
# Outline: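 Binary touch-response endpoint in larvae at 120 hpf after static waterborne exposure from embryo stage (28°C, 0.64% DMSO vehicle, 5 uM trimethyltin chloride as positive control); embryos dead at 24 or 120 hpf excluded; fitted as gain versus DMSO.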
# [5] = read-out: Cytochrome P450 (CYP24A1_1), CYP24A1 (gene 1591); experiment: LTEA_HepaRG_CYP24A1_1: Life Technologies and Expression Analysis (LTEA) Assay for Cytochrome P450 (CYP24A1_1) using HepaRG (AID 2283671; active means hit-call score of the fitted dose curve at least 0.9, where 1 is the maximum; inactive means score below 0.9); settings: mRNA level, 48 h; actives raise or lower the signal
# Outline: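 Differentiated human HepaRG cells were exposed in duplicate for 48 h in serum-free induction medium to eight concentrations (top 100 uM, half-log steps, 0.5% DMSO). CYP24A1 mRNA was quantified by TaqMan qRT-PCR, normalized to ACTB, GAPDH and POLR2A, and fitted bidirectionally versus DMSO.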
# [6] = Tanguay_ZF_120hpf_ActivityScore_legacy: (Legacy) Oregon State University Tanguay Lab 120 Hour Post-fertilization zebrafish Assay Score for Activity (AID 2283742);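 on AC50: dechorionated Tropical 5D wild-type zebrafish embryos held singly per well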
# Outline: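 Binary scoring of mortality and morphology by brightfield at 24 and 120 hpf, summarised into one activity score from 18 components relative to DMSO. Wild-type Tropical 5D zebrafish, chorion removed at 4 hpf, static exposure 6–120 hpf, 28 °C.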
# [7] = STM_H9_OrnithineISnorm_perc: Stemina devTOX quickPredict H9 human embryonic stem cell (hESC)-based Assay for Ornithine (ORN) Metabolite Biomarker, Normalized (AID 2283712; active means hit-call score of the fitted dose curve at least 0.9, where 1 is the maximum; inactive means score below 0.9;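 further: ornithine released into spent medium during last day measured by mass spectrometry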)
# Outline: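 UPLC-HRMS readout: endogenous ornithine EIC area / 13C-ORN internal standard, then % of 0.1% DMSO median. H9 hESCs (pluripotent), 72h exposure, re-dosed with fresh media q24h; last 24-h spent media, deproteinized in 40% acetonitrile.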
# [8] = STM_H9_CystineISnorm_perc: Stemina devTOX quickPredict H9 human embryonic stem cell (hESC)-based Assay for Cystine (CYSS) Metabolite Biomarker, Normalized (AID 2283713; active means hit-call score of the fitted dose curve at least 0.9, where 1 is the maximum; inactive means score below 0.9)
# Outline: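 UPLC-HRMS read-out: endogenous cystine peak area in spent medium, normalized to isotope-labeled internal standard and to median of 0.1% DMSO controls. Pluripotent H9 cells, 72h exposure, daily medium/compound replenishment; medium from last 24h sampled.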
# [9] = STM_H9_OrnCyssISnorm_ratio: Stemina devTOX quickPredict H9 human embryonic stem cell (hESC)-based Assay for Ornithine (ORN):Cystine (CYSS) Ratio (AID 2283714)
# Outline: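 Ratio of internal-standard-normalized ornithine to cystine, measured by UPLC-HRMS in spent media from the last 24 h. H9 cells kept pluripotent, dosed 72 h with daily media and compound renewal; DMSO 0.1% serves as baseline.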
# [10] = STM_H9_NormalizedViability: Cytotoxicity Assessment at 120 hours in the Stemina devTOX quickPredict H9 human embryonic stem cell (hESC)-based Assay (AID 2283784)
# Outline: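 CellTiter-Fluor RFU, background-subtracted, expressed relative to 0.1% DMSO neutral control by plate. Pluripotent H9 cells; treatment with daily re-dosing. Plates carried 1uM methotrexate (positive) and 5 nM methotrexate (negative) references.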
# [11] = CCTE_Padilla_ZF_144hpf_TERATOSCORE: (Legacy) CCTE's 144 Hour Post-fertilization zebrafish Assay Teratoscore, Padilla Lab (AID 2283679; active means hit-call score of the fitted dose curve at least 0.9, where 1 is the maximum; inactive means score below 0.9;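 further: zebrafish embryos with chorions exposed by immersion from 6-8 hpf to 5 dpf with daily renewal; teratogenicity score from eye scoring of death hatching and malformations at 144 hpf; higher score means more developmental defects relative to DMSO baseline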)
# Outline: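 Larvae scored by eye at 144 hpf for death, hatching and malformations after a day in clean Hanks'. Before that, daily-renewed exposure at 80 uM (0.4% DMSO, 26C) from roughly 6-8 hpf through 5 dpf, 4 embryos per chemical.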
# [12] = tested on: Thyroperoxidase (TPO), gene 445522; experiment: CCTE_Simmons_GUA_TPO: CCTE's Guaiacol Assay for Thyroperoxidase (TPO) Inhibition, Simmons Lab (AID 2283750)
# Outline: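 Porcine thyroid microsomes (25 ug) in 200mM potassium phosphate, preincubated 30 s at 37C with compound (8 concentrations, 5 nM–87.5 uM) and 35mM guaiacol; 1mM H2O2 starts reaction. Absorbance change at 450nm over first 80 s; loss of signal versus DMSO, three replicates.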
# [13] = ATG_M_06_XSP2: Attagene TRANS-FACTORIAL Multi-Species (XSP2) HepG2 Assay for M06 Transcription Factor (Internal Marker) (AID 2283811);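 further: internal background marker reporter mRNA measured by RT-PCR and capillary electrophoresis; hits are increases in signal above the DMSO baseline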
# Outline: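 Internal-marker reporter transcript, quantified by RT-PCR, 6-FAM labelling, HpaI digestion and capillary electrophoresis, 24 hours after dosing transfected HepG2 cells with 3 nM 6-alpha-fluorotestosterone and 1.5 nM norgestrel present; DMSO baseline.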
# [14] = tested on: turtle Estrogen Receptor (ERa), gene 101933533; experiment: ATG_trERa_XSP2: Attagene TRANS-FACTORIAL Multi-Species (XSP2) HepG2 Assay for turtle Estrogen Receptor (ERa) (AID 2283812);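 further: actives raise reporter signal above DMSO so AC50 reflects agonist activity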
# Outline: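 Readout is reporter mRNA quantified by RT-PCR with capillary electrophoresis after 24 h compound exposure, increase relative to DMSO. Uses transiently transfected human HepG2 liver cells carrying a chimeric turtle ERa-Gal4 receptor driving GAL4-UAS reporters.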
# AR (gene 367) [15] = biological target: AR (gene 367) (UniProt P10275); experiment: ACEA_AR_agonist_80hr: ACEA Biosciences xCELLigence Real-Time Cell Analysis on Androgen Receptor Agonism for Proliferation (AID 2283783);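 further: hits increase impedance growth signal above DMSO baseline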
# Outline: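 Eight concentrations, 1:4 serial dilution from a 100 uM final top, in biological duplicate. Impedance-based real-time growth of 22Rv1 cells after overnight baseline, recorded hourly and read at 80 hours. Controls: testosterone, MG132, assay media.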
# AR (gene 367) [16] = biological target: AR (gene 367) (UniProt P10275); experiment: ACEA_AR_antagonist_80hr: ACEA Biosciences xCELLigence Real-Time Cell Analysis on Androgen Receptor Antagonism for Proliferation (AID 2283787);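 further: 22Rv1 human prostate cancer cells with growth followed by electrical impedance; hits lower the impedance growth signal relative to DMSO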
# Outline: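 Impedance-based real-time growth of 22Rv1 prostate cells, read 80 h after dosing. Eight concentrations, 1:4 series, top 100 uM final (0.5% DMSO), n = 2; signal decrease scored against DMSO.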
# AR (gene 367), sequence (P10275 whole entry, looked up): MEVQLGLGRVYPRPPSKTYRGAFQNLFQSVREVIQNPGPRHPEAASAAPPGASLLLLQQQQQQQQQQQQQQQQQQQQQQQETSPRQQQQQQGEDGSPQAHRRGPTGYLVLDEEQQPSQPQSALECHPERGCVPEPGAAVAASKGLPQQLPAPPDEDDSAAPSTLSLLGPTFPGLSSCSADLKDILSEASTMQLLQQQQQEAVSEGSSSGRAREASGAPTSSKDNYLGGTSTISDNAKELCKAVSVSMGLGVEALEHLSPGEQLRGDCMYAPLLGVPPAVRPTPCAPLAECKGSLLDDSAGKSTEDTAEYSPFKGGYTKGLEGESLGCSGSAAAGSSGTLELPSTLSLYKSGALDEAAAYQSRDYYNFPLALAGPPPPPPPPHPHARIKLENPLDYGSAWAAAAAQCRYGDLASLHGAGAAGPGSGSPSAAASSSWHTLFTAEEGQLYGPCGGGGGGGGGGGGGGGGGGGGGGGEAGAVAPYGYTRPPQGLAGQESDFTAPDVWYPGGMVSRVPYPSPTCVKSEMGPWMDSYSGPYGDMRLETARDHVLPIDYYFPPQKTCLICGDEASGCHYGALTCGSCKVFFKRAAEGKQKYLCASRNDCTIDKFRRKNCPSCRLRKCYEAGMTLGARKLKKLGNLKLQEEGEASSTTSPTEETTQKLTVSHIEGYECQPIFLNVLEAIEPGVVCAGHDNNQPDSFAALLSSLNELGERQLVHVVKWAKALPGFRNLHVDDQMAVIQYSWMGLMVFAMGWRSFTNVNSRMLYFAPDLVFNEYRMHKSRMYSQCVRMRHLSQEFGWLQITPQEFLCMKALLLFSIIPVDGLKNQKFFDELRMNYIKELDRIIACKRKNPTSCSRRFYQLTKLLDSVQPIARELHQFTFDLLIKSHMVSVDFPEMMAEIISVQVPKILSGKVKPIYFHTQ
structure (smiles),measurement,setting,value
COc1nn(C(=O)NS(=O)(=O)c2ccccc2OC(F)(F)F)c(=O)n1C,outcome,[1],inactive
same,outcome,[2],inactive
same,outcome,[3],inactive
Cc1cc(C)cc(C)c1,outcome,[4],inactive
same,outcome,[5],inactive
same,outcome,[6],inactive
OCCN(CCO)CCO,AC50,[7],0.0236 µM (active)
same,outcome,[8],inactive
same,outcome,[9],inactive
same,outcome,[6],inactive
same,outcome,[2],inactive
same,outcome,[10],inactive
Nc1ccc(N)cc1,outcome,[1],inactive
same,outcome,[2],inactive
same,AC50,[3],49.8 µM (active)
CN(C)C(=S)S,outcome,[4],inactive
same,AC50,[11],12.4 µM (active)
same,AC50,[7],66.3 µM (active)
same,AC50,[8],75.9 µM (active)
same,AC50,[9],71.7 µM (active)
same,AC50,[6],0.00103 µM (active)
same,AC50,[12],250 µM (active)
same,outcome,[1],inactive
same,outcome,[2],inactive
same,AC50,[10],29.2 µM (active)
CC(C)(C)c1ccccc1O,outcome,[6],inactive
same,outcome,[1],inactive
same,outcome,[2],inactive
same,AC50,[3],81.5 µM (active)
COc1ccc(N)cc1,outcome,[1],inactive
same,outcome,[2],inactive
same,AC50,[3],52 µM (active)
same,outcome,[3],inactive
CCC[CH2][Sn]([Cl])([Cl])[CH2]CCC,AC50,[1],4.16 µM (active)
same,AC50,[2],3.75 µM (active)
same,AC50,[3],1.09 µM (active)
CCN(CCO)CCO,outcome,[1],inactive
same,outcome,[2],inactive
same,outcome,[3],inactive
CC(O)(CS(=O)(=O)c1ccc(F)cc1)C(=O)Nc1ccc(C#N)c(C(F)(F)F)c1 (stereo not drawn),AC50,[1],44 µM (active)
same,outcome,[1],inactive
same,AC50,[2],21.4 µM (active) and 9.65 µM (active)
same,outcome,[3],inactive
same,outcome,[13],inactive
same,outcome,[14],inactive
COc1ccccc1N,outcome,[4],inactive
same,outcome,[6],inactive
same,AC50,[12],33.2 µM (active)
same,outcome,[1],inactive
same,outcome,[2],inactive
same,outcome,[3],inactive
O=C(N[C@H]1CN2CCC1CC2)c1ccc2c(c1)OCCO2,outcome,[6],inactive
same,outcome,[2],inactive
same,outcome,[3],inactive
same,outcome,AR (gene 367) [15],inactive
same,outcome,AR (gene 367) [16],inactive
CCOCn1c(-c2ccc(Cl)cc2)c(C#N)c(Br)c1C(F)(F)F,AC50,[1],6.93 µM (active)
same,AC50,[2],7.97 µM (active)
same,AC50,[3],50 µM (active)
O=C(O)C1(c2ccc3c(c2)OC[C@H](Cc2ccc(-c4ccccc4)cc2)[C@H]3O)CCCC1,outcome,[4],inactive
same,AC50,[11],13.5 µM (active)
same,outcome,[6],inactive
same,AC50,[1],34.6 µM (active)
same,outcome,[2],inactive
same,AC50,[3],78.3 µM (active)
O=c1[nH]c(=O)n(Cl)c(=O)n1Cl,outcome,[1],inactive
same,outcome,[2],inactive
same,outcome,[3],inactive
CCOP(=S)(OCC)O/N=C(\C#N)c1ccccc1,outcome,[13],inactive
same,AC50,[14],7.97 µM (active) and 2.27 µM (active)
COCCl,outcome,[14],inactive
O=C(O)COc1cc(Cl)c(Cl)cc1Cl,outcome,AR (gene 367) [15],inactive
[Cl][Sn]([c]1ccccc1)([c]1ccccc1)[c]1ccccc1,outcome,[13],inactive

# From PubChem BioAssay (EPA / NIEHS)
